Source: PubChem BioAssay (NCI)
About 79,000 compounds went through this panel and 15% of them were active in at least one assay; those are over-represented in the sample as a whole. Rule as the data show it: active = growth inhibition above about 70%; inactive = the rest.

Assays:
[1] = NCI Yeast Anticancer Drug Screen. Data for the rad50 strain (AID 155);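 also: 0% = growth of vehicle-only cultures of the same strain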; details: S. cerevisiae rad50 strain growth inhibition; at 50.0 µM; hits give high values
Outline: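 Cells are treated with compound, grown, and their growth is then scored against vehicle-only cultures of the same repair-deficient yeast strain.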

[2] = NCI Yeast Anticancer Drug Screen. Data for the mec2-1 strain (AID 157); details: S. cerevisiae mec2-1 strain, at 50.0 µM, hits give high values
Outline: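 Readout is yeast growth inhibition, normalised to vehicle-treated controls, in the mec2-1 strain exposed to compound.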

[3] = NCI Yeast Anticancer Drug Screen. Data for the sgs1 mgt1 strain (AID 161);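 also: 0% = growth of cultures given vehicle only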; details: S. cerevisiae sgs1 mgt1 strain, at 50.0 µM, hits give high values
Outline: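 Compounds are added to genetically altered yeast, and growth is compared with cultures given vehicle alone to give percent inhibition.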

[4] = NCI Yeast Anticancer Drug Screen. Data for the cln2 rad14 strain (AID 165);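 also: 0% = growth equal to vehicle treated cultures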; details: S. cerevisiae cln2 rad14 strain, at 50.0 µM, hits give high values
Outline: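 Relative to vehicle controls, growth inhibition of compound-treated cln2 rad14 yeast was recorded.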

[5] = NCI Yeast Anticancer Drug Screen. Data for the bub3 strain (AID 167); details: S. cerevisiae bub3 mutant strain, at 50.0 µM, hits give high values
Outline: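 Part of a panel of yeast mutants defective in DNA damage repair or cell cycle regulation. Each strain is grown with compound, and inhibition is calculated relative to solvent-treated cultures.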

[6] = NCI Yeast Anticancer Drug Screen. Data for the mlh1 rad18 strain (AID 175); details: S. cerevisiae mlh1 rad18 strain growth inhibition; at 50.0 µM; hits give high values
Outline: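 Test agents were incubated with a yeast strain of defined genotype (DNA damage repair defect). Inhibition of growth was derived by comparison with vehicle-exposed cultures.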

Measured: growth inhibition

CCCCNC(=O)c1ccccc1C
inactive: [1] 4.8% | [2] 4.7% | [3] -6.7% | [4] -34.9% | [5] 2.25% | [6] 1.35%

Cc1ccc(S(=O)(=O)OC(CI)C2OC(c3ccccc3)OC3COC(c4ccccc4)OC32)cc1 (stereo unspecified)
inactive: [1] 0.25% | [2] 13.2% | [3] 7.7% | [4] 8.6% | [5] 16.1% | [6] 25.6%

CCCCCn1cnc2cc(N3CCOCC3)c([N+](=O)[O-])cc2c1=O
inactive: [1] 4.9% | [2] 34.9% | [3] 5.75% | [4] 8.2% | [5] 18.2% | [6] 14.3%

O=C(C(=NC12CC3CC(CC(C3)C1)C2)NNc1ccc([N+](=O)[O-])cc1[N+](=O)[O-])C(Br)C(=O)c1ccccc1 (stereo unspecified)
inactive: [1] 47.2% | [2] 45.9% | [3] 56.2% | [4] 3.25% | [5] 51.5% | [6] 39.9%

CN(C)CCCNC(=O)CCNC(=O)c1cc(NC(=O)c2cc(NC(=O)c3cc(NC(=O)c4nc(NC(=O)CCCNC(=O)c5cc(NC(=O)c6cc(NC(=O)c7cc(NC(=O)c8nccn8C)cn7C)cn6C)cn5C)cn4C)cn3C)cn2C)cn1C
inactive: [1] -17.3% | [2] -31.9% | [3] 23.1% | [4] 28.8% | [5] 15.3% | [6] -46.4%

CCCCC(=O)N/N=C/c1c[nH]c2ccc(Br)cc12
inactive: [1] 4.3% | [2] 6.05% | [3] -9.1% | [4] 0.85% | [5] 12.9% | [6] 0.05%

CC1(CO)CCCC1NCCNC1CCCC1(C)CO (stereo unspecified)
inactive: [1] 8.6% | [2] -6.7% | [3] 3.35% | [4] 10.3% | [5] -27.9% | [6] 15.5%

O=S(=O)(O)c1ccc(N/N=C/c2ccccc2)cc1
inactive: [1] -9.45% | [2] 12.7% | [3] 12.1% | [4] 5.3% | [5] -10.2% | [6] 14.3%

O=C(OC(=O)c1ccc(Cl)cc1)c1ccc(Cl)cc1
inactive: [1] -4.65% | [2] 25.9% | [3] 5.45% | [4] -8.15% | [5] -9.2% | [6] -7.35%

COc1ccc(CC2(Cc3ccc(OC)cc3)CCOC2=O)cc1
inactive: [1] -23.1% | [2] -31.9% | [3] -16.1% | [4] 1.2% | [5] 2.25% | [6] -31.4%

O=C1C(c2ccccc2)=[N+]([O-])c2cc([N+](=O)[O-])ccc21
inactive: [1] -15.8% | [2] 5.65% | [3] 13.8% | [4] 23.2% | [5] 14.8% | [6] 36%

O=[N+]([O-])c1cc(/C=N/NS(=O)(=O)c2ccc(F)cc2)c(O)c([N+](=O)[O-])c1
inactive: [1] 10.2% | [2] -11.2% | [3] -14.6% | [4] 3.65% | [5] 0.35% | [6] 9%

CSc1nc2c(nnn2C2OCC(O)C(O)C2O)c(=O)[nH]1 (stereo unspecified)
inactive: [1] -10.7% | [2] -0.5% | [3] -11.9% | [4] -4.3% | [5] -6.1% | [6] 6.4%

Cc1cc(C)n(-c2ccc(Cl)nn2)n1
inactive: [1] 9.25% | [2] 8.35% | [3] 4.35% | [4] -27.6% | [5] 9% | [6] -1.7%

CC(=O)N(C(C)=O)C1=C(c2ccccc2)C(=O)c2ccccc21
inactive: [1] 13.2% | [2] 22.2% | [3] 14% | [4] -0.75% | [5] -2.95% | [6] 40.1%

CC(C(=O)O)n1c(=O)ssc1=O (stereo unspecified)
inactive: [1] 1.95% | [2] 3.05% | [3] 1.3% | [4] -9.25% | [5] -8.7% | [6] 0%

C/C(=N\NC(=O)c1ccncc1)c1ccc(Cl)cc1Cl
inactive: [1] 5.85% | [2] 7.15% | [3] 0.55% | [4] 1.95% | [5] 4.65% | [6] 8.5%

C/C(CC(=O)Nc1ccc(Cl)c(Cl)c1)=N/NC(=O)C[n+]1ccccc1
inactive: [1] 16.8% | [2] 5.15% | [3] 7.45% | [4] -19.6% | [5] 5.85% | [6] 29.2%

Cc1[nH]nc2c1NC(=O)OC2
inactive: [1] -3.1% | [2] -1.1% | [3] 1.5% | [4] -23.4% | [5] -8.15% | [6] 2.45%

CCCCCCCCOc1ccc(Cl)cc1
inactive: [1] -2.95% | [2] -11.8% | [3] -5.35% | [4] -35.2% | [5] -21.6% | [6] -28.9%

C/C(CC(=O)Nc1ccc(Cl)cc1)=N\NC(N)=S
inactive: [1] -7.95% | [2] -4.65% | [3] 9.6% | [4] 20.4% | [5] -3.75% | [6] -0.6%

O=C(CN1C(=O)c2ccccc2C1=O)OC1C=CCCC1 (stereo unspecified)
inactive: [1] 12.2% | [2] 0.65% | [3] 1.5% | [4] 18.7% | [5] 9.6% | [6] 10.3%

CCOC(=O)N(CCCl)C(=O)C(C)C
inactive: [1] -21.6% | [2] -39.1% | [3] -10.6% | [4] 24.8% | [5] -25.2% | [6] -11.1%

Cc1ccc(-c2n[nH]c(=O)n2/N=C\c2ccc([N+](=O)[O-])cc2)cc1
inactive: [1] 34% | [2] 7.3% | [3] -12.4% | [4] 3.55% | [5] -11.9% | [6] -41.5%

C=C1C(=O)O[C@@H]2[C@H]1CC[C@H](C)[C@]1(O)CCC(=O)[C@@]21C
inactive: [1] -5.3% | [2] -13.6% | [3] 14.2% | [4] 7.85% | [5] -4.75% | [6] 3%

Nc1cc(=O)n(-c2ccccc2)[nH]1
inactive: [1] -2.05% | [2] -10.6% | [3] -6.8% | [4] -19.9% | [5] -27.9% | [6] 22%

Cc1ccc(N2C(=O)CC3(CCCC3)C2=O)cc1Cl
inactive: [1] 14.6% | [2] -2% | [3] -6.05% | [4] 5.95% | [5] 5% | [6] 21.6%

O=C(Nc1ccc(Cl)c([N+](=O)[O-])c1)Oc1ccc2ccccc2c1
inactive: [1] 14.6% | [2] 3% | [3] 8.15% | [4] 11.9% | [5] 23.4% | [6] 10.7%

CC1(C)Cc2ccccc2C(C)(Cl)C(=O)N1 (stereo unspecified)
inactive: [1] -10.8% | [2] 0.3% | [3] 6.4% | [4] 17.9% | [5] -26.9% | [6] 17.8%

N#Cc1nc(Nc2cccc3ccccc23)sc1N
inactive: [1] 8.2% | [2] 14.8% | [3] 20.9% | [4] 12.1% | [5] 15.7% | [6] 51.1%

OCC(O)C(O)C(O)[C@H](O)c1nc2ccccc2[nH]1 (stereo partly specified)
inactive: [1] -15.7% | [2] -1.7% | [3] 0.15% | [4] -19.6% | [5] 27.4% | [6] 14.8%

CC(=O)OCC1OC(n2cccnc2=O)C(OC(C)=O)C1OC(C)=O (stereo unspecified)
inactive: [1] -0.55% | [2] 2.75% | [3] 2.25% | [4] 7.8% | [5] 8.7% | [6] 0.9%

CN(C)c1ccc(Cc2ccc(N(C)C)cc2[N+](=O)[O-])c([N+](=O)[O-])c1
inactive: [1] -4.35% | [2] 11.2% | [3] 19.9% | [4] 6.1% | [5] 15.3% | [6] -1.35%

c1ccc2cc(Nc3ccc(Nc4ccc5ccccc5c4)cc3)ccc2c1
inactive: [1] 0.25% | [2] 4.4% | [3] 12.3% | [4] 14.7% | [5] 27.2% | [6] 2.6%

O=c1c2ncccc2cc2n1CCc1c-2[nH]c2ccccc12
inactive: [1] -15.3% | [2] -15.9% | [3] 6.3% | [4] -4.75% | [5] -1.1% | [6] -0.2%

O=C(/C=C/c1ccccc1)Cc1nc2nnc(NC(=O)Nc3ccc(Cl)cc3)n2[nH]c1=O
inactive: [1] -9.15% | [2] 1.85% | [3] 1.5% | [4] -8.05% | [5] 6.15% | [6] 4.65%

CCCCNCC1COc2cccc(OCC)c2O1 (stereo unspecified)
inactive: [1] 17.1% | [2] -0.1% | [3] -2% | [4] 9.7% | [5] -6.75% | [6] 4%

COc1cccc(Oc2ccc(C)cc2)c1
inactive: [1] 17.2% | [2] -12.8% | [3] -18.6% | [4] -19.1% | [5] 8.95% | [6] -21.9%

COc1ccc2c(c1OC)C1=NCCc3cc4c(cc3C1(OC)C2=O)OCO4 (stereo unspecified)
inactive: [1] -7.15% | [2] 0.75% | [3] 7.05% | [4] 16.8% | [5] 13.7% | [6] -1.2%

CC(=O)Nc1ccc(NC(=O)c2ccccc2Cl)cc1
inactive: [1] -0.45% | [2] -9.15% | [3] 4.7% | [4] -6.6% | [5] 10.9% | [6] -33.1%

CC(=O)CC1(O)C(=O)C(C(C)(C)C)=CC2(C(C)(C)C)OC12 (stereo unspecified)
inactive: [1] 2.25% | [2] -13.1% | [3] -3.45% | [4] -10.1% | [5] 6.25% | [6] 0.25%
